Source: the supplement of paper PMC11482750
± gives the standard deviation of the averaged measurements.

Compound: CCCCN=C=S [butyl isothiocyanate]
Assay: control-subtracted net OSN firing rate; higher = stronger neuronal activation
Settings: odorant dilution (vol/vol): 1/100
Procedure: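 Single sensillum recordings from olfactory sensory neurons. The neurons sit in the maxillary palp or antennal sensilla of D. melanogaster (wild type, mutants, or at1 empty-neuron lines expressing Or42a homologs or the A181D S307P mutant) and of four Scaptomyza species. Each odorant was given as a 1 s pulse from 20 µl loaded on filter paper at 1:100 vol/vol, diluted in mineral oil (γ-hexalactone in DMSO). Spikes were counted in a 0.5 s window starting 0.2 s after onset, background was subtracted, the count was doubled, and the mean solvent-control response was subtracted.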

Q: Which “control-subtracted net OSN firing rate” value does the source give for S. hsui pb1b-like here?
A: Its value is -1 ± 5.2 spikes/s.

Q: S. flava pb3a-like was tested. Which “control-subtracted net OSN firing rate” value did it give?
A: Its value is 5.67 ± 8.2 spikes/s.

Q: With Or67dGal4; UAS-SflaOr42a3 at1 as the target, how does the “control-subtracted net OSN firing rate” value read?
A: The value was 74.8 ± 23 spikes/s.

Q: For Or67dGal4; UAS-A181D S301P at1, which “control-subtracted net OSN firing rate” value is on record?
A: The value was 68.6 ± 33 spikes/s.

Q: For S. montana pb3a-like, which “control-subtracted net OSN firing rate” value is on record?
A: The value was 0.667 ± 10 spikes/s.

Q: For Canton-S (D. melanogaster) pb3a, which “control-subtracted net OSN firing rate” value is on record?
A: Its value is 2.5 ± 6.6 spikes/s.

Q: For S. pallida pb2b-like, which “control-subtracted net OSN firing rate” value is on record?
A: Its value is 2.67 ± 9.3 spikes/s.

Q: For S. pallida pb1a-like, which “control-subtracted net OSN firing rate” value is on record?
A: Its value is 11.7 ± 10 spikes/s.

Q: Which “control-subtracted net OSN firing rate” value does the source give for Or67dGal4; UAS-SflaOr42a4 at1 here?
A: The value was 120 ± 36 spikes/s.

Q: For S. hsui pb1a-like, which “control-subtracted net OSN firing rate” value is on record?
A: The value was 7.67 ± 5.8 spikes/s.

Q: How did the “control-subtracted net OSN firing rate” value turn out when Canton-S (D. melanogaster) pb3b was run?
A: The value was 2 ± 11 spikes/s.

Q: Or67dGal4, UAS-Sfla Or42a4 at1 was tested. Which “control-subtracted net OSN firing rate” value did it give?
A: The value was 96.7 ± 25 spikes/s.

Q: Which “control-subtracted net OSN firing rate” value does the source give for S. montana pb1a-like here?
A: Its value is 92.3 ± 11 spikes/s.

Q: For S. flava pb1a-like, which “control-subtracted net OSN firing rate” value is on record?
A: The value was 90.7 ± 22 spikes/s.

Q: For Canton-S (D. melanogaster) pb2a, which “control-subtracted net OSN firing rate” value is on record?
A: Its value is 3.43 ± 2.8 spikes/s.

Q: S. hsui pb2a-like was tested. Which “control-subtracted net OSN firing rate” value did it give?
A: Its value is -1 ± 6 spikes/s.

Q: For S. montana pb2a-like, which “control-subtracted net OSN firing rate” value is on record?
A: The value was 2 ± 4.6 spikes/s.

Q: With Canton-S (D. melanogaster) pb1b as the target, how does the “control-subtracted net OSN firing rate” value read?
A: Its value is -2.22 ± 8 spikes/s.

Q: Which “control-subtracted net OSN firing rate” value does the source give for Or67dGal4, UAS-Sfla Or42a4/+ at1 here?
A: The value was 22.6 ± 4.1 spikes/s.

Q: How did the “control-subtracted net OSN firing rate” value turn out when S. flava pb2b-like was run?
A: Its value is -1.33 ± 10 spikes/s.

Q: For Or67dGal4, UAS-Sfla Or42a3 at1, which “control-subtracted net OSN firing rate” value is on record?
A: The value was 46 ± 28 spikes/s.

Q: Or67dGal4, UAS-Sfla Or42a3/+ at1 was tested. Which “control-subtracted net OSN firing rate” value did it give?
A: Its value is 27.7 ± 5 spikes/s.

Q: Canton-S (D. melanogaster) pb2b was tested. Which “control-subtracted net OSN firing rate” value did it give?
A: The value was -1.71 ± 8.6 spikes/s.

Q: Which “control-subtracted net OSN firing rate” value does the source give for S. montana pb2b-like here?
A: Its value is -0.333 ± 6 spikes/s.

Q: For Or67dGal4, UAS-Sfla Or42a2 at1, which “control-subtracted net OSN firing rate” value is on record?
A: The value was 2.86 ± 5 spikes/s.

Q: With Or67dGal4, UAS-Sfla A181D S307P/+ at1 as the target, how does the “control-subtracted net OSN firing rate” value read?
A: Its value is 29 ± 10 spikes/s.

Q: Which “control-subtracted net OSN firing rate” value does the source give for Canton-S (D. melanogaster) pb1a here?
A: Its value is 8 ± 8.9 spikes/s.

Q: Which “control-subtracted net OSN firing rate” value does the source give for S. flava pb1b-like here?
A: The value was -17.7 ± 20 spikes/s.

Q: With S. pallida pb1b-like as the target, how does the “control-subtracted net OSN firing rate” value read?
A: The value was -4.33 ± 11 spikes/s.

Q: S. montana pb3b-like was tested. Which “control-subtracted net OSN firing rate” value did it give?
A: The value was 0.333 ± 6.1 spikes/s.

Q: How did the “control-subtracted net OSN firing rate” value turn out when S. hsui pb3a-like was run?
A: Its value is 0 ± 6.8 spikes/s.

Q: How did the “control-subtracted net OSN firing rate” value turn out when S. hsui pb2b-like was run?
A: The value was 3.67 ± 6.9 spikes/s.

Q: Which “control-subtracted net OSN firing rate” value does the source give for S. hsui pb3b-like here?
A: Its value is 1 ± 2.8 spikes/s.

Q: How did the “control-subtracted net OSN firing rate” value turn out when S. pallida pb3a-like was run?
A: The value was -3 ± 7.5 spikes/s.

Q: Or67dGal4, UAS-Spal Or42a at1 was tested. Which “control-subtracted net OSN firing rate” value did it give?
A: The value was 18.2 ± 16 spikes/s.

Q: How did the “control-subtracted net OSN firing rate” value turn out when S. pallida pb2a-like was run?
A: The value was 5 ± 7.6 spikes/s.

Q: How did the “control-subtracted net OSN firing rate” value turn out when S. flava pb3b-like was run?
A: Its value is 1.67 ± 15 spikes/s.

Q: Which “control-subtracted net OSN firing rate” value does the source give for Or67dGal4, UAS-Dmel Or42a at1 here?
A: Its value is 10.3 ± 7.7 spikes/s.

Q: S. pallida pb3b-like was tested. Which “control-subtracted net OSN firing rate” value did it give?
A: Its value is -1.67 ± 20 spikes/s.

Q: How did the “control-subtracted net OSN firing rate” value turn out when S. flava pb2a-like was run?
A: The value was -3 ± 8.9 spikes/s.
